Laboratory results: PubChem BioAssay
Where “and” joins values, the source holds several entries; their conditions need not be identical. Identical values can stand only once. Some compounds were tested as several samples or in several runs, with calls that do not always agree. Calls of active or inactive are those of the source.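 Rule for the calls, unless noted: active = mean z-score across replicates of 1.96 or higher in either the MELAS or the Rieske mutant cell line; inactive = the rest.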

Tests used:
[1] = system: Hepatitis C virus NS3 helicase; test: blockers of NS3h binding to DNA – biochemical, fluorescence polarization, NIH Clinical Collection, primary screen (AID 743270; call rule not given here); conditions: NS3 helicase binding to Cy5-dT15 DNA, stronger effect = higher value, concentration not given here
[2] = molecular target: Single-stranded DNA-binding protein (Escherichia coli (strain K12)) (UniProt P0AGE0); test: SSB-ssDNA binding inhibitors – biochemical, fluorescence polarization, NIH Clinical Collection, counter-screen for HCV NS3 helicase inhibitor project (AID 743271; in the data active = inhibition above about 28%); conditions: E. coli SSB-DNA binding, stronger effect = higher value, concentration not given here
[3] = compounds distorting NS3 helicase fluorescence signal – biochemical, NIH Clinical Collection, artefact control for HCV NS3 helicase inhibitor project (AID 743272; call rule not given here;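 note: HCV NS3 helicase with a Cy5 labelled single stranded DNA probe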); conditions: fluorescence interference counterscreen, HCV NS3 helicase assay; stronger effect = lower value
[4] = Wnt pathway potentiators raising nuclear beta-catenin – imaging, WNT3A-conditioned medium, mouse C2C12, NPC library, primary screen (AID 1117326; in the data active = nuclear beta-catenin stimulation mostly above about 4.2%, no sharp cut-off; inactive = mostly below about 10%); conditions: stronger effect = higher value
[5] = stimulators of insulin release from INS-1E, primary screen, cell-based, 5 mM glucose, NPC library (AID 1117329;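 active = compound raises insulin release from rat beta cells at 5 mM glucose, no numeric limit stated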); conditions: rat INS-1E insulin secretion, at 10 µM, stronger effect = higher value
[6] = growth inhibition of GSK3B-pretreated HCT116 cells – cell-based, CellTiter-Glo, 0.2 to 20 µM (AID 1117336;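 active = compounds lowering colon cancer cell viability after pretreatment blocking the GSK3B kinase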); conditions: HCT116 viability after GSK3B inhibitor, at 20 µM, stronger effect = higher value
[7] = inhibition of endothelial tube formation, primary screen, imaging, VEGF stimulated, CD31 staining, tube area, NPC library (AID 1117340;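 active = compound that reduces growth-factor-driven endothelial tube area in a mixed cell culture, no cutoff stated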); conditions: VEGF-stimulated ADSC/ECFC co-culture, at 10 µM, stronger effect = higher value
[8] = GLP1 release stimulators, primary, NCI-H716, NPC library (AID 1117341;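 active = compound raises GLP1 secretion from the human gut endocrine cells, with no numeric limit stated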); conditions: NCI-H716 cells, at 10 µM, stronger effect = higher value
[9] = HCT116 colon cancer cell growth inhibition, primary screen, CellTiter-Glo luminescence, NPC library (AID 1117342;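 active = compounds that lower survival of HCT116 colon cancer cells in the luminescence readout, no numeric limit stated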); conditions: at 20 µM (top of the series)
[10] = reduced SW480 viability measured with CellTiter-Glo, NPC library, primary (AID 1117343;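 active = compounds that lower viability of the colon cancer cells in the luminescence readout, with no numeric limit stated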); conditions: CellTiter-Glo luminescence; at 20 µM (top of the series)
[11] = NPC library primary testing for decreased DLD-1 cell viability via CellTiter-Glo (AID 1117346;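 active = compounds that lower survival of DLD-1 colon cancer cells in the luminescence readout, no cutoff given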); conditions: DLD-1 viability, CellTiter-Glo luminescence; at 20 µM (top of the series)
[12] = molecular target: 6-phosphogluconate dehydrogenase, decarboxylating (Homo sapiens) (UniProt P52209); test: inhibition of human phosphogluconate dehydrogenase – biochemical, recombinant enzyme, NADPH absorbance, primary screen (AID 1159550;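 active = at least 20% inhibition of 6-phosphogluconate dehydrogenase activity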); conditions: recombinant 6PGD, NADPH absorbance 341 nm; at 10 µM; stronger effect = higher value
Chain of 6-phosphogluconate dehydrogenase, decarboxylating (Homo sapiens) (P52209 whole entry, looked up): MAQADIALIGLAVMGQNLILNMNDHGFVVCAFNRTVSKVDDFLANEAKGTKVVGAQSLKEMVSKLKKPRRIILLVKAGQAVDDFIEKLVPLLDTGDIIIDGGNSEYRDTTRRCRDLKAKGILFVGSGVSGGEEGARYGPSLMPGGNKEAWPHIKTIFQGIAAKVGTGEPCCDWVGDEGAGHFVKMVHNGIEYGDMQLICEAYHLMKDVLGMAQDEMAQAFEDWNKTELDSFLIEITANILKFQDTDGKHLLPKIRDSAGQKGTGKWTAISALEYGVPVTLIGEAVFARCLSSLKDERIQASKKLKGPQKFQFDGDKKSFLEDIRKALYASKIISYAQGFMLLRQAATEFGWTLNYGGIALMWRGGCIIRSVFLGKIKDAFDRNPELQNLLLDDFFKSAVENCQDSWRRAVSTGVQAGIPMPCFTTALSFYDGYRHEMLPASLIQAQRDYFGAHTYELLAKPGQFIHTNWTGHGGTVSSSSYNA

[13] = EMT-state selective cytotoxicity in co-culture – imaging, PC-3E GFP, TEM4-18 mCherry, primary screen (AID 1345086;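 active = compounds killing one labelled cell type while sparing the other, by normalised counts and ratio limits, not self-fluorescent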;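 for all read-outs here: cells exposed to compound for 72 h before imaging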;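 for red/green cell ratio (normalised): normalised mesenchymal count divided by normalised epithelial count so high means epithelial killing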); conditions: PC-3E GFP / TEM4-18 mCherry co-culture, imaging cell counts, at 1 µM; for red/green cell ratio (normalised): actives lie on both sides, counts scaled to control wells, 1 = unselective
[14] = MELAS cybrid and Rieske KO viability enhancers – cell-based, MELAS cybrids, Rieske KO mouse fibroblasts, CellTiter-Glo, primary screen (AID 1508586); conditions: low glucose;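 note: z relative to plate mean and SD of compound and empty wells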
[15] = molecular target: NAD(+) hydrolase SARM1 (Homo sapiens) (UniProt Q6SZW1); test: blocking NAD cleavage by SARM1 SAM-TIR – cell lysate, NAD-Glo luminescence (AID 1508614;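 active = compound whose remaining NAD level is above about 45 nM, limit read from the data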;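 note: higher remaining NAD means stronger inhibition of SARM1 NADase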); conditions: SAM-TIR HEK293T lysate NADase, at 1 µM, stronger effect = higher value
Chain of NAD(+) hydrolase SARM1 (Homo sapiens) (Q6SZW1 whole entry, looked up, the tested form may be a part): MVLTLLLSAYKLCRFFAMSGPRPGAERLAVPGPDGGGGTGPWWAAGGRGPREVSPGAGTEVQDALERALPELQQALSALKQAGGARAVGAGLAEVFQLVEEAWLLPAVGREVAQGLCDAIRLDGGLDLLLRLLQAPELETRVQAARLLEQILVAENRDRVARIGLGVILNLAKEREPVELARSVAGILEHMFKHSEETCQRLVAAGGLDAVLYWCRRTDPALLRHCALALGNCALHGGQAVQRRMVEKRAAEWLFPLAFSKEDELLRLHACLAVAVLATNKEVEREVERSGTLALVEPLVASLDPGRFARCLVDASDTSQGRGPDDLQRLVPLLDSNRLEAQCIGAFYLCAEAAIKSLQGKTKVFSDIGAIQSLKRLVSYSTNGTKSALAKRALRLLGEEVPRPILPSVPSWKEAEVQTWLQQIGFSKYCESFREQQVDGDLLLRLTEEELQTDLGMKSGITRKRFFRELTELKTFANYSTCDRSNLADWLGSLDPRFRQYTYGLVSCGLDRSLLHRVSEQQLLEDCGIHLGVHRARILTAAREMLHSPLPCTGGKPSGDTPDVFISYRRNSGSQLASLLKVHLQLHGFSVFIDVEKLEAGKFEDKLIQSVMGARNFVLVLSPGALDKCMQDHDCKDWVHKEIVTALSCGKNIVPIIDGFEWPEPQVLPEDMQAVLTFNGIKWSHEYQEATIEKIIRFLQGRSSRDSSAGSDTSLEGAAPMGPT

[16] = molecular target: Mitogen-activated protein kinase 7 (Homo sapiens) (UniProt Q13164); test: Gal4-ERK5 driven luciferase induction – cell-based, HTS, primary screen (AID 1508626;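 active = luciferase signal above three times the same-plate solvent-only control wells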;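 note: luciferase driven by Gal4-ERK5 fusion binding five Gal4 sites before minimal TATA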); conditions: HeLa Gal4-ERK5 transactivation, 18 h, at 5 µM, stronger effect = higher value
Chain of Mitogen-activated protein kinase 7 (Homo sapiens) (Q13164 whole entry, looked up, the tested form may be a part): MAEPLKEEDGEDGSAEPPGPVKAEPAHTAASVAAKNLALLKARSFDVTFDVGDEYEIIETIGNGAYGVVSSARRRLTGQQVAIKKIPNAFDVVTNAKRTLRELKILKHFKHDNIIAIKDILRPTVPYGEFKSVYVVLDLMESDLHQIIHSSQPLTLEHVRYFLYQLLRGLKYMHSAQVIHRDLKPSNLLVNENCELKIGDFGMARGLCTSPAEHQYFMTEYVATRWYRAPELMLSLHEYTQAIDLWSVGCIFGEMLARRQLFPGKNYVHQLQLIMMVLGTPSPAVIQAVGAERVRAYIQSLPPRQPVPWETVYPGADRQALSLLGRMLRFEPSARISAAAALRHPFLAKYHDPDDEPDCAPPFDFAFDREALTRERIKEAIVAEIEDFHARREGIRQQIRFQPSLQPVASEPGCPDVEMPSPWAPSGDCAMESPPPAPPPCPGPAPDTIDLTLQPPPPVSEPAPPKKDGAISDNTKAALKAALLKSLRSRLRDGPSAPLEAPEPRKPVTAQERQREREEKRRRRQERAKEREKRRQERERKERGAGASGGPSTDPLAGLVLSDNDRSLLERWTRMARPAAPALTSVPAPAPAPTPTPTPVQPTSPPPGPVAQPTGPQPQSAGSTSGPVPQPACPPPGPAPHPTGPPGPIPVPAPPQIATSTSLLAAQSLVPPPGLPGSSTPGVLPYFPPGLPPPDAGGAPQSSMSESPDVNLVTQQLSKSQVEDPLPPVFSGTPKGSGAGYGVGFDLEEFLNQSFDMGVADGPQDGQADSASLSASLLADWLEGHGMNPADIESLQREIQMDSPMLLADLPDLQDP

F380Y = test: BK channel mutant inhibitors and activators – cell-based, U2OS BacMam, thallium flux, beta subunits, selectivity assay, profiling panel (AID 1259406;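 active = thallium flux through the channel raised or lowered by more than 3 SD from vehicle-only wells, actives on both sides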;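 note: initial slope of Thallos dye fluorescence rise after thallium is added; log ratio against the mean of 0.3% DMSO vehicle wells on the same plate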); conditions: U2OS BacMam BK variants, at 30 µM
F380Y/beta2Delta = test: as above; conditions: U2OS BacMam BK variants, at 30 µM
[17] = molecular target: Calcium-activated potassium channel subunit alpha-1 (Homo sapiens) + Leucine-rich repeat-containing protein 26 (Homo sapiens) (UniProt Q12791+Q2I0M4); test: as above; conditions: U2OS BacMam BK variants, F380Y/Slo1WT/gamma1, at 30 µM
Chain of Calcium-activated potassium channel subunit alpha-1 (Homo sapiens) + Leucine-rich repeat-containing protein 26 (Homo sapiens) (Q2I0M4 whole entry, looked up, one chain of several): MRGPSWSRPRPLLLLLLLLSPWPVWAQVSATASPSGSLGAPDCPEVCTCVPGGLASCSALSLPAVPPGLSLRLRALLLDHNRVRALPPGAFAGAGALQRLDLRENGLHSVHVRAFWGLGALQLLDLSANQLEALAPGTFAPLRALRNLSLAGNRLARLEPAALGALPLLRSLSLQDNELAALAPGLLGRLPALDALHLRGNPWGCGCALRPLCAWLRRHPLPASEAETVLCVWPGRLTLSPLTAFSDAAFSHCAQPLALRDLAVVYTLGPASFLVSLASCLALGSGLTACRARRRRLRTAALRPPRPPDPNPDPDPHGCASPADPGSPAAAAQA

[18] = viability loss with induced miR-34 in A549 – imaging, A549 dox-inducible miR-34, nuclei and caspase counts, primary screen (AID 1347080;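 active = compounds whose cell count with miR-34 switched on is under 0.7 times the count with it off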); conditions: A549 miR-34 inducible, Hoechst nuclei count, 48 h
[19] = measured here: epithelial PC-3E GFP cell survival
[20] = measured here: mesenchymal TEM4-18 mCherry cell survival
[21] = MELAS cybrid survival, CellTiter-Glo 48 h, stronger effect = higher value
[22] = Rieske KO mouse fibroblast survival, CellTiter-Glo 72 h
[23] = stronger effect = lower value, cell number ratio, induced over uninduced
[24] = measured here: relative caspase fold change +Dox/-Dox
[25] = measured here: total cells with miR-34 induction, stronger effect = lower value
[26] = measured here: total cells without miR-34 induction

CNCCCC12CCC(c3ccccc31)c1ccccc12
1.11: normalised cell number [13, 19]
-0.1%: nuclear beta-catenin stimulation ([4]; stimulation, at 2 µM)
0.802 and 0.382 and 0.29: z-score [14, 22]
active: viability decrease [6] 55.6% | inhibition of viability [9] 87.4% | viability decrease (inhibition) [10] 121% | viability decrease (inhibition) [11] 68.3% | log fold change Tl+ flux (F380Y/beta2Delta) 0.203
inactive: inhibition [1] -1.98% | inhibition [2] -1.64% | fluorescence ratio [3] 0.83 | nuclear beta-catenin stimulation ([4]; at 10 µM) 1.9% | insulin secretion stimulation [5] 12.2% | tube area decrease [7] 12.2% | GLP1 secretion stimulation [8] 4.8% | inhibition [12] 8.09% | red/green cell ratio (normalised) [13] 0.89 | z-score [14, 21] -0.365 and 0.126 and 0.618 | remaining NAD [15] 10 nM | luciferase signal [16] 48 AU | log fold change Tl+ flux (F380Y) 0.104 | log fold change Tl+ flux [17] 0.0351
0.98: normalised cell number [13, 20]

C#C[C@]1(O)CC[C@H]2[C@@H]3CCC4=CC(=O)CC[C@@H]4[C@H]3CC[C@@]21CC
-0.1%: nuclear beta-catenin stimulation ([4]; stimulation, at 2 µM)
8700 and 5730 and 8530: cell count [18, 25]
1.39 and 1.03 and 0.879: fold change [18, 24]
inactive: inhibition [1] -3.56% | inhibition [2] -0.1% | fluorescence ratio [3] 0.96 | nuclear beta-catenin stimulation ([4]; at 10 µM) 2.2% | insulin secretion stimulation [5] -1.1% | viability decrease [6] -54.4% | tube area decrease [7] 0.1% | GLP1 secretion stimulation [8] 4.1% | inhibition of viability [9] -5.1% | viability decrease (inhibition) [10] 4.3% | viability decrease (inhibition) [11] -24.6% | inhibition [12] -0.702% | fold change [18, 23] 0.855 and 0.976 and 0.873 | z-score [14, 21] 1.16 and 0.00976 | remaining NAD [15] 10 nM | luciferase signal [16] 44 AU | log fold change Tl+ flux (F380Y) 0.0315 | log fold change Tl+ flux (F380Y/beta2Delta) 0.00649 | log fold change Tl+ flux [17] 0.0485
10200 and 5870 and 9770: cell count [18, 26]
1.41 and 0.657: z-score [14, 22]

CCCCc1oc2ccccc2c1C(=O)c1cc(I)c(OCCN(CC)CC)c(I)c1
0.8%: nuclear beta-catenin stimulation ([4]; stimulation, at 2 µM)
0.341 and -0.317 and -0.0304: z-score [14, 22]
inactive: inhibition [1] -1.97% | inhibition [2] 1.97% | fluorescence ratio [3] 0.95 | insulin secretion stimulation [5] 0.6% | GLP1 secretion stimulation [8] 3.9% | inhibition [12] 7.85% | red/green cell ratio (normalised) [13] 1.08 | z-score [14, 21] -0.425 and -1.46 and 0.238 | remaining NAD [15] 10 nM | luciferase signal [16] 44 AU
1.1: normalised cell number [13, 20]
1.02: normalised cell number [13, 19]
active: nuclear beta-catenin stimulation ([4]; at 10 µM) 71.4% | viability decrease [6] 103% | tube area decrease [7] 110% | inhibition of viability [9] 102% | viability decrease (inhibition) [10] 129% | viability decrease (inhibition) [11] 105%

Cc1c(OCC(F)(F)F)ccnc1CS(=O)c1nc2ccccc2[nH]1 (stereo not drawn)
-0.355 (inactive) and 2.16 (active): z-score [14, 21]
active: inhibition of viability [9] 54.6%
2.1%: nuclear beta-catenin stimulation ([4]; stimulation, at 2 µM)
0.886 and 0.276: z-score [14, 22]
0.7 and 1.26: normalised cell number [13, 19]
0.95 and 1.36: normalised cell number [13, 20]
inactive: inhibition [1] 1.53% | inhibition [2] 1.18% | fluorescence ratio [3] 0.94 | nuclear beta-catenin stimulation ([4]; at 10 µM) 5.4% | insulin secretion stimulation [5] 0.9% | viability decrease [6] 27.8% | tube area decrease [7] 32.8% | GLP1 secretion stimulation [8] -1.8% | viability decrease (inhibition) [10] 13.2% | viability decrease (inhibition) [11] -8.8% | inhibition [12] -1.09% | red/green cell ratio (normalised) [13] 1.36 and 1.09 | remaining NAD [15] 10 nM | luciferase signal [16] 60 AU

CNC(=O)Oc1ccc2c(c1)[C@]1(C)CCN(C)[C@@H]1N2C
1.03: normalised cell number [13, 19]
1: normalised cell number [13, 20]
0%: nuclear beta-catenin stimulation ([4]; stimulation, at 2 µM)
inactive: nuclear beta-catenin stimulation ([4]; at 10 µM) -0.4% | insulin secretion stimulation [5] 5% | viability decrease [6] 5% | tube area decrease [7] -23.5% | GLP1 secretion stimulation [8] 3.8% | inhibition of viability [9] 23.3% | viability decrease (inhibition) [10] 38.9% | viability decrease (inhibition) [11] 0.2% | inhibition [12] -7.09% and -14.3% and -6.98% | red/green cell ratio (normalised) [13] 0.96 | z-score [14, 21] -0.485 and 0.886 | remaining NAD [15] 10 nM | luciferase signal [16] 40 AU
-0.245 and 0.787: z-score [14, 22]

COc1cc2nc(N3CCN(C(=O)c4ccco4)CC3)nc(N)c2cc1OC
2.19 and 0.838: z-score [14, 22]
active: nuclear beta-catenin stimulation ([4]; at 10 µM) 47.5% | viability decrease [6] 80.9% | viability decrease (inhibition) [10] 120% | viability decrease (inhibition) [11] 78.7%
1.14 and 0.169 (inactive): z-score [14, 21]
1.25: normalised cell number [13, 20]
0.98: normalised cell number [13, 19]
7.8%: nuclear beta-catenin stimulation ([4]; stimulation, at 2 µM)
inactive: insulin secretion stimulation [5] 0.2% | tube area decrease [7] -2.7% | GLP1 secretion stimulation [8] 9.5% | inhibition of viability [9] 46.9% | inhibition [12] 8.49% | red/green cell ratio (normalised) [13] 1.27 | remaining NAD [15] 10 nM | luciferase signal [16] 128 AU | log fold change Tl+ flux (F380Y) 0.00597 | log fold change Tl+ flux (F380Y/beta2Delta) -0.00919 | log fold change Tl+ flux [17] 0.00974

CC(=O)OCC(=O)[C@@]12OC(C)(C)O[C@@H]1C[C@H]1[C@@H]3C[C@H](F)C4=CC(=O)C=C[C@]4(C)[C@@]3(F)[C@@H](O)C[C@@]12C
7700 and 7690: cell count [18, 26]
7270 and 6260: cell count [18, 25]
inactive: inhibition [1] 4.09% | inhibition [2] -1.24% | fluorescence ratio [3] 1.01 | nuclear beta-catenin stimulation ([4]; at 10 µM) 1.1% | insulin secretion stimulation [5] 0.2% | viability decrease [6] -25.9% | tube area decrease [7] 30.9% | GLP1 secretion stimulation [8] 0.7% | inhibition of viability [9] 20.4% | viability decrease (inhibition) [10] -2.3% | viability decrease (inhibition) [11] -3.8% | inhibition [12] -0.585% | fold change [18, 23] 0.945 and 0.813 | z-score [14, 21] 0.454 | remaining NAD [15] 10 nM | log fold change Tl+ flux (F380Y) 0.00343 | log fold change Tl+ flux (F380Y/beta2Delta) -0.00446 | log fold change Tl+ flux [17] 0.00932
2.1%: nuclear beta-catenin stimulation ([4]; stimulation, at 2 µM)
1.02: z-score [14, 22]
active: luciferase signal [16] 260 AU
2.11 and 1.02: fold change [18, 24]
